Only some compounds are listed: those with a hit (about 17% of all), similar ones and a draw of the others.
HT1080-NT tox: kills 2HG-producing HT-1080-NT fibrosarcoma cells | Potency, µM (top dose mostly 46.1 µM), for the others: at the top dose activity, negative = less viability, usual class: cytotoxic | HT-1080-NT fibrosarcoma viability, CellTiter-Glo ATP luminescence, 48 h | 360,000 compounds, 1.6% hits;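 further: NT is the 2HG producing partner of a matched IDH1 knockdown line; 0% = DMSO-treated cells and -100% = media-only wells without cells; nearly all actives have a fitted effect of over 55% in size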
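Read-out is CellTiter-Glo luminescence after 10 minutes at room temperature, following 48 hours' compound treatment of HT-1080-NT cells (750 cells/well, RPMI, 5% FBS, 37 degrees C).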
TGFb SMAD3 inh: blocks TGF-b signaling | HepG2 CAGA-GFP TGF-b/SMAD3 reporter, GFP fluorescence, 18 h; TGF-beta stimulated, 500 pg/mL final | Potency, µM (top dose mostly 46.1 µM), inactives show at the highest dose activity, negative = inhibition, usual class: inhibitors | 410,000 compounds, 1.2% hits | AID 588855; further: on the % scale 0 is the no-effect control and ±100 the full control effect; nearly all actives have a fitted effect of over 65% in size
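HEPG2 CAGA-GFP cells (1000/well, DMEM with 1% FBS) were pre-incubated 2 h at 37 degrees C, given compound by pin tool, then stimulated with TGF-beta at 500 pg/mL final for 18 h before per-cell GFP fluorescence imaging.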
TDP1 cell noCPT: qHTS for Inhibitors of human tyrosyl-DNA phosphodiesterase 1 (TDP1): qHTS in cells in absence of CPT; DT40 Tdp1-/- hTDP1 cells, no CPT, ATP luminescence, 48 h; Potency, µM (top dose mostly 46.2 µM), without a hit: at the highest dose activity change, negative = growth inhibition, hits mostly inhibitors; 420,000 compounds, 15% hits; AID 686978, 2013; further: on the % scale 0 is the no-effect control and ±100 the full control effect; nearly all actives have a fitted effect of over 55% in size
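Cells were dispensed at 400 per well, compounds added by pin tool, plates incubated ≥48 hr at 37 °C, then CellTiter-Glo added for 30 min at room temperature before luminescence reading. Line: DT40 Tdp1-/- complemented with hTDP1; camptothecin omitted.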
HT1080 IDH1KD tx: toxicity to HT-1080 IDH1 knockdown cells (counter line); 360,000 compounds, 2% hits; HT-1080 IDH1 knockdown viability, ATP luminescence, 48 h; Potency, µM (series often up to 46.1 µM), for inactives: at the top dose activity, negative = toxicity, actives largely listed as cytotoxic;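 further: 0% = DMSO wells and -100% = cell-free medium wells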
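After a 2 h attachment period, IDH1KD HT-1080 cells took pin-transferred compound for 48 h at 37 °C; ATP-based luminescence after 10 min room-temperature reagent incubation reported viability.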
TDP1 cell CPT: DT40-hTDP1 cell growth loss with CPT; chicken DT40 Tdp1-/-;hTDP1 cells + 20 nM CPT, ATP luminescence, 48 h; Potency, µM (titrated, usually from 46.2 µM), inactives show at the top dose activity change, negative = growth inhibition, most hits filed as inhibitors; 420,000 compounds, 12% hits; AID 686979; further: on the % scale 0 is the no-effect control and ±100 the full control effect; nearly all actives have a fitted effect of over 55% in size
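Cell growth measured by CellTiter-Glo luminescence after a minimum 48 h, 37 C compound exposure with 20 nM CPT in Tdp1-knockout DT40 cells stably expressing hTDP1, seeded 400/well; qHTS titration format.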
HepG2 tox: HepG2 cytotoxicity, counter-screen for TGF-b inhibitors. HepG2 CAGA-GFP viability, ATP luminescence, 18 h. Potency, µM (doses to about 46.1 µM), for the others: at the highest dose activity change, negative = cytotoxicity, actives largely listed as cytotoxic. 410,000 compounds, 0.76% hits
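CellTiter-Glo luminescence gave cytotoxicity after 18 hours at 37 degrees C. The cells were HepG2 CAGA-GFP in 1% FBS DMEM, stimulated with 500 pg/mL TGF-beta after compound addition. %Activity was normalised to no-cell wells (complete cell-killing) and DMSO (no toxicity), and curves were fitted and classified.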
Numbers without * were called inactive; ? = inconclusive; . = no result shown; [ ] = another dose, or the depositor's remark. The call rests on the fitted dose curve; in most records, active means well fitted curve in the direction sought with a large enough effect; inconclusive means small, poorly fitted or top-dose-only effect, or another doubt; inactive means no such curve, though single readings can be large; an effect the other way counts as inactive or inconclusive. Potency means the concentration at half of the fitted maximal effect.

SMILES	HT1080-NT tox	TGFb SMAD3 inh	TDP1 cell noCPT	HT1080 IDH1KD tx	TDP1 cell CPT	HepG2 tox
Cc1ccc(CN2CCN(Cc3nc(C(C)C)cs3)CC2CCO)cc1 (stereo unspecified)	-25%	-22%	12µM*	3%	?	0%
CCC(=O)N[C@@H]1c2ccccc2C2(CCN(Cc3[nH]c4c(Cl)cccc4c3C)CC2)[C@H]1OC	.	.	-26%	.	-14%	.
Cc1cccc(NC(=O)c2nc[nH]c2C(=O)NC[C@@H](C)O)c1	1%	16%	-21%	-12%	12%	-1%
Cc1ccc(C=Nc2ccccc2C(=O)Nc2ccccc2)cc1	10%	-23%	12µM*	24%	?	-14%
CNc1ccc(Br)cc(C(=O)/C=C/c2cccc(Cl)c2Cl)c1=O	0%	?	16µM*	-7%	18µM*	-34%
Cc1cccc(N2C(=O)CC(Sc3nc(-c4ccccc4)c4cc(Cl)ccc4n3)C2=O)c1 (stereo unspecified)	0%	5%	?	-1%[9.24 µM]	?	0%
Cc1ccc(CNC(=O)CCCCCNC(=O)N2CCn3c2nc2ccccc23)cc1	7%	-11%	?	2%	18µM*	-3%
C#CCOCCOCCOCCNc1nc(N2CCN(C(=O)[C@H](CC(N)=O)n3cc(C(N)[C@H](C)CC)nn3)CC2)nc(N2CCN(C(=O)[C@H](CC(N)=O)n3cc(C(N)[C@@H](C)CC)nn3)CC2)n1 (stereo partly specified)	15%	-7%	-24%	15%	2%	5%
CS(=O)(=O)N(Cc1ccccc1)c1ccc(C(=O)Nc2ccccc2C(=O)O)cc1	1%	8%	-29%	0%	-4%	-15%
CCOC(=S)SCC(=O)Nc1nc(-c2ccccc2)cs1	?	?	2.6µM*	?	2.9µM*	-11%
Cc1ccccc1NCC(=O)N/N=C/c1c(C)c(C(=O)c2ccc(Cl)cc2)n2ccccc12	-3%	-6%	16µM*	5%	16µM*	-27%
Cc1ccc(NC(=O)CSc2nc(O)cc(=O)n2-c2ccc(C)cc2)cc1	-4%	21%	-12%	0%	-4%	-1%
CCCCc1ccc(/C(C)=N/Nc2cc(N3CCOCC3)nc(C)n2)cc1	?	?	23µM*	?	?	-36%
CCCOC(=O)c1ccc(Oc2cn[nH]c2-c2ccc(O)cc2O)cc1	18µM*	?	?	-4%	?	-48%
O=C(Nc1ccc(F)c(F)c1)c1cnn2c1NC(=C1CC1)C=C2C(F)F	28%	.	-18%	23%	16%	.
Cn1c(C(=O)NCCN2CCN(c3ccccc3F)CC2)cc2c(=O)n(C)c3ccccc3c21	-3%	3%	23µM*	1%	18µM*	-8%
Cc1ccc(S(=O)(=O)N[C@@H](Cc2ccccc2)C(=O)CCl)cc1	?	?	5.2µM*	16µM*	2.6µM*	-94%
COC(=O)[C@]12CCCCC=C1N(CCc1ccc(OC)c(OC)c1)C(=O)[C@H](CC(=O)NCCCCc1ccccc1)C2	?	.	16µM*	?	21µM*	.
Cc1ccsc1C(=O)N1CCCC(C)(C(=O)O)C1 (stereo unspecified)	16%	3%	-4%	23%	-35%	1%
CCCOc1ccc(N2C(=O)CC(NCCCN3CCC(C(N)=O)CC3)C2=O)cc1 (stereo unspecified)	1%	-1%	?	9%	26µM*	2%
CCOC(COC(=O)c1ccccc1C(=O)O)c1ccccc1 (stereo unspecified)	12%	0%	-6%	4%	0%	2%
CCOC(=O)c1c(C)oc2c1c(C(c1cccnc1)N1CCOCC1)c(O)c1ccccc12 (stereo unspecified)	?	-23%	18µM*	?	?	-24%
CCOC(=O)N1C2c3ccccc3C(c3ccccc32)N1C(=O)OCC	-3%	-18%	?	-3%	?	-3%
CSCc1ccc(C(=O)NC(C)c2ccc(-n3ccnc3)cc2)cc1 (stereo unspecified)	5%	-4%	-5%	1%	-1%	-9%
COc1ccccc1CNS(=O)(=O)c1c(C)cc(C)cc1C	-1%	-7%	?	0%	?	-4%
SMILES	HT1080-NT tox	TGFb SMAD3 inh	TDP1 cell noCPT	HT1080 IDH1KD tx	TDP1 cell CPT	HepG2 tox
CC(C)(C)c1ccc(NC(=O)COc2ccc(-n3ccnc3)cc2)cc1	-23%	-11%	16µM*	?	15µM*	-20%
Cc1cc(OCC(=O)Nc2ccc3oc(=O)ccc3c2)ccc1Cl	23%	-2%	-6%	-17%	1%	-5%
CC1CCN(C(=O)CN2c3ccc(C(C)C)cc3-c3ccccc3S2(=O)=O)CC1	.	0%	23µM*	.	15µM*	-25%
CC1=Nc2ccccc2/C1=C/c1c(N)n2c(S(=O)(=O)CC(C)C)nsc2nc1=O	-18%	-18%	-3%	-15%	-1%	-8%
Cc1ccc(C)c(N(C)C(=O)C2CCN(S(=O)(=O)c3cccc4nsnc34)CC2)c1	.	?	13µM*	.	16µM*	-22%
CCC(=O)Nc1nc2ccccc2n1CCN(CC)CC	9%	-32%	-4%	-1%	29µM*	-37%
COc1ccc(C2=NN(C(=O)CCC(=O)O)C(c3ccccc3F)C2)cc1 (stereo unspecified)	11%	2%	-3%	13%	-3%	-3%
CCn1cc(C(=O)O)c(=O)c2cc(F)c(N3CCNCC3)nc21	30%	3%	?	6%	?	-19%
Cc1c2cnn(CC(=O)O)c(=O)c2c(C)n1Cc1cccc(Cl)c1	.	.	-1%	.	14%	7%
COc1ccc(Cc2nc3c4cnn(-c5cccc(F)c5)c4ncn3n2)cc1	.	.	8%	.	-4%	-3%
COc1ccccc1CNC(=O)C(C)Sc1ccc(C)cc1 (stereo unspecified)	-3%	2%	26µM*	3%	-3%	-9%
Cc1cc(C)nc(SCc2nnc(SCC#N)n2-c2cccc(Cl)c2)n1	7%	-26%	21µM*	2%	?	2%
NC(=O)N/N=C/c1ccccc1OCc1cccc2ccccc12	-6%	1%	-28%	-3%	-1%	-18%
CCOC(=O)[C@@H]1[C@H]2COc3ccccc3[C@H]2N2C(=O)N(c3ccc(Cl)cc3)C(=O)[C@@]12C	?	-10%	?	0%	?	-1%
C[C@@]12C(=O)Nc3ccc(F)cc3C(=O)N1[C@H]1c3cc(Br)ccc3OC[C@@H]1[C@@H]2c1ccccc1	?	-10%	23µM*	?	?	-6%
COc1ccc(-n2ccnc(NCc3ccccc3OC)c2=O)cc1	.	-2%	?	.	?	-10%
COC(=O)c1cc(NC2c3ccccc3C(=O)N2Cc2ccco2)cc(C(=O)OC)c1 (stereo unspecified)	15%	-21%	2%	3%	-7%	-33%

Screens from PubChem.
